Source: PubChem BioAssay AID1508600 (Functional Genomics Laboratory (NCATS/FGL), 2020)
Screen size: about 53,000 sequences; about 3,700 (7%) were called active.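 Rule for the calls: active = gene knockdowns whose robust z-score for IL-1 alpha signal is at least 2 or at most -2, so actives lie on both sides; inactive = the rest.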 The full list was thinned out, with actives kept by preference.

Test: Components of the Cytosolic LPS Sensing Pathway: Gene Identification via Genome-wide siRNA Screen;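 note: robust z of the log signal after scaling to non-targeting control siRNA wells of the plate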
Settings: RAW264.7 macrophages, IL-1a HTRF, actives lie on both sides, screened at 100 nM (by protocol), cells primed 5 h with Pam3CSK4 first
Method in brief: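 Cells (RAW264.7, 1×10^4 per well) were transfected with siRNA at 100 nM and cultured 48h at 37 degrees C. Pam3CSK4 was added for 5 hours; LipidA transfection followed for 24 hour. IL-1a was then measured by HTRF.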

z-score, active:
GCCAGUCCUGAUAGCAUCATT against Rhox6 -3.2
GUUCCGACUGAACUUGUAUTT against Psmb3 -2.55
GCUUCUAACUCUGUGAGGGTT against Defb29 -2.8
GGACACUGUACAGAAGCUGTT against Asb18 -2.31
GCAACAAGUGUUGGACUCATT against Tob2 -2.04
GCAUGAGUUAGACCAUAAUTT against Phf12 -2.59
CCCUUACAACUCAAGUAUCTT against Lrig3 2.1
GGUGCAAAUGUUCUCAUCUTT against Mfsd4b1 2.11
GCAGAAUUGAGUCACCCAATT against Sp1 -2.56
GGCAAGGAUAUAAAUUCACTT against Mak 2.47
GGAGAACAUCAAGAACAAUTT against Ap2m1 2.08
GGAGAAAGGUGGUUUGGUATT against Sap30bp -2.85
GGUGUCAUUCAACUUGCAUTT against Rnase10 -2.55
GGACGUGACCAUGAUGUCUTT against Oacyl -3.46
CCCAUGGAAUGAAAACAACTT against Gm4894 2.58

z-score, inactive:
GGUGAUACCAUCACUUUGATT against Mark2 0.173
GCUCAGUACCGCACAACCATT against Dus3l -0.827
GGGAAAAAGAACAAGAUCATT against Cep57l1 -0.799
GAUCUCAAACAUUCUAUGCTT against Lce1c -1.14
GGAAAGAAGCAACCACUUCTT against 4833439L19Rik 0.403
GGAACAAGGAAGUUACAGGTT against Olfr30 -1.06
GGUGAAGAUAGUAAUACGGTT against Apol7a -1.02
GGACAAGGAGUAUUAUGUGTT against Nrxn3 -0.372
GCUGGUAUGACCAAGAGAATT against Mutyh 0.679
GGGCUCUGAAUUGAAGAAATT against Ralgps2 -0.163
GGAAAACAGUGGUAGCUUATT against Cnp 0.187
GGUAUACACAUGAAAACCATT against Ccdc137 -0.548
CCUCGUUACAUCCUCCCUGTT against Pold1 -0.142
GCGCGAUUCAGAGGUUUCATT against Raver2 0.238
GGAAGGUACCAGGUGAUUGTT against Nmnat3 -1.89
CCUAGUAAUGUCCAUUGUGTT against Endod1 0.0364
GGGCAACGAGCUGUUCAAATT against Unc45a 1.71
GGCACUGUGGUGUAAAUCCTT against Nnt -1.53
CGAUUUCCUUGGCACCAAUTT against Arhgap1 -0.675
CCAACCACAGGAUCAGAUGTT against Prrg4 0.556
GGCGGAGAGGAAAUCUAUGTT against Mycs 1.4
CGGAUUAUUGGUUAGAAAUTT against C230013L11Rik 1.26
GGAUGUCCUGAAAGAAAAATT against H2-M9 0.633
GGAGUAAAGACAUUCAGGATT against Nlrp4f 0.716
AUGCAAGAGGAACGUAUCATT against Olfr1181 -0.572
GGAUUUAACCCUGAGAUACTT against Grpel2 0.621
GCCACCGAACCUAUAAAGCTT against Scd4 0.265
CCAAUUGGGCCACACGUAATT against Tial1 1.15
GCGGAACUUUCAUUGCUGGTT against Rabggta 1.85
GGCAACUUUGAAGUCUUGATT against Dntt -0.488
CGUACAGUGAUGAUUUUGATT against Cep162 0.218
GGGAUGUAUUAGUGAAAGGTT against Dmpk 0.368
GCUGGUGAACCAAAAACUCTT against Ccdc3 -0.366
CGUGGAAAAGCUAUGUGCGTT against Lif -0.188
CGAUUCUUUAGGAACUUUGTT against Pak7 -0.0771
GGAUUAUCCUGGCUUGUUGTT against Rdh12 -0.962
CCAAUCCAAUGAAUGUUUCTT against A330070K13Rik -1.75
GCUAAGGCUUGGAAUGACATT against Maged1 -0.105
GCCUGAAUUUGUAAGCAGUTT against Fgf1 0.0666
GGGCAAUGUGUUUAUGUAUTT against Tmem30a -0.264
GGUGCAGAGCUUGAGAUGATT against Anks3 -0.729
GGAUGGAGACCUCUCCUUUTT against Guca2a 1.36
CGAUGAUCGGCUCAACAAGTT against Rplp2 -0.401
GGCCGUGAUGCUAGAGAACTT against Zfp661 0.131
GGAUUCCAAAUGCUUACAATT against Lysmd3 0.757
GGUUUCGAGAAAACAACAATT against Miip 0.566
GGAACAAAGAGGUGAUGUUTT against Olfr109 -0.949
GGUGCUGCUUUAUUCCUGGTT against Dhcr7 -0.632
GCUGCUGGAUGCAACCAAATT against Slc16a3 -0.379
GCGACUCCCACAUACUCAGTT against Muc19 -0.215
GCUUAAUGCCUUGAAACGATT against Tsg101 1.9
GGGAAUGGAAGAAUAUUCUTT against Dppa2 1.61
GGUGGAAUAACAGAUAAAATT against Cutc 0.255
GGAUUCUGAGAAAUCAAGATT against Serpinb12 -0.376
